Reference: PubChem BioAssay AID434970 (Sanford-Burnham Center for Chemical Genomics, 2010)
Screen size: about 11,000 compounds; about 310 (2.8%) were called active. Cut-off read from the data, not from the text of the source: active = activity change below about -85%; inactive = the rest. For the sample, actives were picked, then their nearest neighbours and some compounds at random.

What follows are molecules tested on intestinal alkaline phosphatase [Mus musculus] (assay: activators of mouse IAP, confirmation, biochemical, luminescence, single concentration (AID 434970)). Details: purified mouse IAP, CDP-Star luminescence, 30 min, at 10 µM; activation factor: measured here: IAP activation factor, stronger effect = higher value; activity change, negative = activation: stronger effect = lower value.

Row | SMILES | activation factor | activity change, negative = activation
1 | CCOc1ccc(CC(=O)OCN2C(=O)c3ccccc3C2=O)cc1 | 0.926 | 7.35% (inactive)
2 | O=C(NCCCN1CCCCC1)c1ccc2c(=O)n(CCc3ccccc3)c(=O)[nH]c2c1 | 0.91 | 9% (inactive)
3 | S=C(NCc1ccccc1)NC1CCSc2ccccc21 (configuration not stated) | 2.51 | -151% (active)
4 | COC(=O)c1ccc(NC(=O)Nc2ccc(C)cc2)cc1 | 2.15 | -115% (active)
5 | COc1cc(NC(=O)NC2Cc3ccccc3C2)cc(OC)c1 | 2.69 | -169% (active)
6 | O=C(Nc1cccc(C(F)(F)F)c1)NC1CCCCC1 | 2.1 | -110% (active)
7 | CCOC(=O)CN1C(=O)/C(=C2\SC(=S)N(NC(=O)c3cccnc3)C2=O)c2ccccc21 | 0.472 | 52.8% (inactive)
8 | COc1ccc(C(=O)Nc2ccc(S(=O)(=O)N3CCCCC3)cc2)cc1 | 1.11 | -11% (inactive)
9 | C#CCOCCOCCOCCNc1nc(N2CCN(C(=O)[C@H](Cc3cc4ccccc4[nH]3)n3cc([C@@H](N)CC(C)C)nn3)CC2)nc(N2CCN(C(=O)[C@H](Cc3cc4ccccc4[nH]3)n3cc([C@@H](N)CC(C)C)nn3)CC2)n1 | 1.61 | -60.9% (inactive)
10 | FC(F)Sc1ccc(NC(=S)NCC2CCCCC2)cc1 | 1.45 | -44.6% (inactive)
11 | COC(=O)c1c(NC(=O)Nc2ccc(Cl)cc2)sc(C)c1C | 0.99 | 1% (inactive)
12 | CCCCSCCCNC(=O)Nc1ccc(CC)cc1 | 1.39 | -38.9% (inactive)
13 | CC(=O)Nc1ccc(Nc2nc(C)nc3c2oc2ccccc23)cc1 | 1.01 | -1.3% (inactive)
14 | Cc1ccc(C)c(CN2CCC(CNC(=O)Nc3ccc(C)c(C)c3)CC2)c1 | 2.21 | -121% (active)
15 | CN1CCN(NC(=O)Nc2cc(Cl)cc(Cl)c2)CC1 | 2.2 | -120% (active)
16 | O=C(Nc1ccc(Cl)cc1)C1CCN(C(=O)NC2CCCCC2)CC1 | 0.914 | 8.6% (inactive)
17 | Cc1oc(S(=O)(=O)N2CCCCC2)cc1NC(=O)Nc1ccc(Cl)cc1 | 1.42 | -41.8% (inactive)
18 | COc1ccc(S(=O)(=O)N(C)C[C@H]2Oc3ccc(NC(=O)Nc4ccc5c(c4)OCO5)cc3C(=O)N([C@H](C)CO)C[C@@H]2C)cc1 | 1.86 | -86.1% (inactive)
19 | Cn1c(C(=O)NCc2ccccc2)cc2oc3ccccc3c21 | 1.14 | -14.4% (inactive)
20 | COc1ccccc1CNC(=O)CCCOc1cc(=O)n(C)c2ccccc12 | 0.997 | 0.3% (inactive)
21 | Cc1ccc(C)c(CN2CCC(n3nccc3NC(=O)CCCc3ccccc3)CC2)c1 | 2.31 | -131% (active)
22 | CCCCNc1nc2c(c(=O)n(C)c(=O)n2C)n1Cc1cccc(OC)c1 | 1.04 | -4.2% (inactive)
23 | Cc1cc(C)cc(NC(=S)NCCN(C2CCCCC2)C2CCCC2)c1 | 1.28 | -28.3% (inactive)
24 | CCCCN1CCS(=O)(=O)N(Cc2ccccc2Br)CC(C(=O)OC)C1 (configuration not stated) | 0.992 | 0.8% (inactive)
25 | Cc1ccc2c(c1)c(C)c(C)n2CC(O)CN1CCOCC1 (configuration not stated) | 0.95 | 5% (inactive)
26 | C/C(CC(=O)Nc1cccc(Cl)c1)=N\NC(=O)Cc1ccc(Cl)cc1 | 1.02 | -2.2% (inactive)

Row | SMILES | activation factor | activity change, negative = activation
27 | CC1(C)CC(=O)C2=C(C1)N=c1s/c(=C/c3ccc(F)c(F)c3)c(=O)n1C2c1ccc(F)cc1 (configuration not stated) | 0.856 | 14.4% (inactive)
28 | Cc1cc(NC(=O)C2CCN(S(=O)(=O)c3cnc[nH]3)CC2)ccc1Br | 0.935 | 6.5% (inactive)
29 | O=C(Nc1cccc(F)c1)c1ccccc1 | 1.01 | -0.8% (inactive)
30 | Cc1cc(C)c2c(n1)sc1c(=O)[nH]c(SCc3ccccc3)nc12 | 0.801 | 19.9% (inactive)
31 | Cn1c(=O)c2c(nc(SCC(=O)N3CCCCCC3)n2C)n(C)c1=O | 1.08 | -7.85% (inactive)
32 | Cc1sc2nc(SCC(=O)Nc3c(C)n(C)n(-c4ccccc4)c3=O)n(C)c(=O)c2c1C | 0.771 | 22.9% (inactive)
33 | Cc1ccccc1-n1nc(C(=O)O)c(C)c(C#N)c1=O | 0.98 | 2.05% (inactive)
34 | Cc1cc(C(=O)CSc2nnc(-c3cccc(F)c3)n2N)c(C)n1Cc1ccc2c(c1)OCO2 | 0.849 | 15.2% (inactive)
35 | COc1ccc(OC)c(N)c1 | 0.877 | 12.3% (inactive)
36 | CC(NC(=O)Nc1ccc(Cl)c(Cl)c1)C(c1ccccc1)N1CCOCC1 (configuration not stated) | 3.21 | -221% (active)
37 | Cc1cccc(C2=NN(c3ccccc3)[C@H](CO)[C@H]2c2ccc(F)cc2)c1 | 1.73 | -72.7% (inactive)
38 | Cc1cc2oc(=O)cc(-c3ccccc3)c2c(C)c1-c1ccc(N(C)C)cc1 | 0.885 | 11.4% (inactive)
39 | O=C(NNS(=O)(=O)c1ccc(Cl)cc1)C1CCN(Cc2ccccc2)CC1 | 1.1 | -9.8% (inactive)
40 | CN(CC(=O)NC(c1ccccc1)c1ccccc1)Cc1nc2ccccc2c(=O)[nH]1 | 2.71 | -171% (active)
41 | CC(=O)NC(NC(=S)Nc1ccc(N=Nc2ccccc2C)cc1C)C(Cl)(Cl)Cl (configuration not stated) | 0.848 | 15.2% (inactive)
42 | COc1ccc(C)cc1NC(=O)C1C2C=CC(C2)C1C(=O)O (configuration not stated) | 0.955 | 4.55% (inactive)
43 | CC(C)(C)c1ccc(OCC(=O)NCc2ccco2)c(Br)c1 | 0.869 | 13.1% (inactive)
44 | CCOC(=O)c1c(-c2ccccc2)oc2ccc(O)c(CN(C)C)c12 | 0.909 | 9.15% (inactive)
45 | O=C(Cn1c(-c2ccccc2Cl)nc2ccccc21)Nc1cccc(Cl)c1 | 2.51 | -151% (active)
46 | COc1cc(NC(=O)c2ccc(F)cc2)c(OC)cc1Cl | 0.929 | 7.05% (inactive)
47 | CCN(CC)C(=O)CSc1nc(-c2cccs2)cc(-c2cccs2)c1C#N | 0.778 | 22.2% (inactive)
48 | COCCNC(=O)Cn1c(=O)n(Cc2ccco2)c(=O)c2ccccc21 | 1.06 | -6.35% (inactive)
49 | O=C(c1ccco1)N1CCN(CC(O)Cn2c3ccccc3c3ccccc32)CC1 (configuration not stated) | 0.97 | 2.95% (inactive)
50 | COc1ccc(S(=O)(=O)NCCc2ccc(F)cc2)cc1 | 0.961 | 3.9% (inactive)
51 | CCn1c(CNc2nc3ccccc3n2C(C)C)nc2ccccc21 | 1.97 | -97.3% (active)
52 | Cc1cc(=O)n(CCO)c(O)c1C#N | 1.02 | -1.65% (inactive)

Row | SMILES | activation factor | activity change, negative = activation
53 | Cc1ccc(NC(=S)NC2CCSc3ccccc32)cc1C (configuration not stated) | 2.71 | -172% (active)
54 | COc1ccc(C(=O)CSc2nnnn2Cc2ccccc2)cc1 | 0.953 | 4.7% (inactive)
55 | CCOc1ccc(NC(=O)CC(c2ccccc2)c2ccc(F)cc2)cc1 (configuration not stated) | 1.44 | -43.6% (inactive)
56 | COc1ccc(NC(=O)C2CCCN2c2ccc(OC)c(OC)c2)cc1OC (configuration not stated) | 1.14 | -14.2% (inactive)
57 | COc1ccc(C2/C=C\CN(S(=O)(=O)c3ccc(C)cc3)CC(=O)N2Cc2cccc(F)c2)cc1 (configuration not stated) | 1.08 | -8% (inactive)
58 | CCCCNC(=O)C1CCN(C/C(C)=C/c2ccccc2)CC1 | 1.02 | -1.8% (inactive)
59 | CCOc1ccc(-n2c(SCC(=O)NCc3ccco3)nc3c(c2=O)SCC3)cc1 | 0.865 | 13.5% (inactive)
60 | COC(=O)C(NC(=O)CCc1c(C)nc2ncnn2c1C)C(C)C (configuration not stated) | 0.949 | 5.15% (inactive)
61 | CNC(=O)Nc1ccc(Cl)cc1 | 1.26 | -26.3% (inactive)
62 | CCn1c(CC(=O)Nc2ccc(C)cc2)nnc1SCC(=O)NCc1ccccc1 | 1 | -0.4% (inactive)
63 | O=C(Nc1ccccc1N1CCN(c2ccccc2)CC1)C12CC3CC(CC(C3)C1)C2 | 0.927 | 7.25% (inactive)
64 | CC[C@]12c3[nH]c4cc(CCC(=O)N(C)C)ccc4c3CCN1C(=O)[C@@H](CC(=O)NC/C=C(\C)CCC=C(C)C)C[C@@H]2C(=O)N1CCN(C(=O)C2CC2)CC1 | 1.09 | -9.3% (inactive)
65 | Cc1ccc(NC(=O)Cn2cnc(C(=O)Nc3ccc(C)c(C)c3)n2)cc1C | 1.05 | -4.9% (inactive)
66 | CCCOc1ccc(C(=O)NCCO)cc1 | 1.01 | -1.1% (inactive)
67 | CCOC(=O)c1[nH]c(C)c(CN(CCc2ccccc2)C(=O)CCC(=O)O)c1C | 0.977 | 2.3% (inactive)
68 | Cc1cc(C)cc(NC(=O)Nc2ccc(N3CCCCC3)cc2)c1 | 1.16 | -15.9% (inactive)
69 | COc1cccc(NC(=O)NC2CCCc3ccccc32)c1 (configuration not stated) | 2.74 | -174% (active)
70 | CCCN(CCC)C(=O)c1ccc2c(c1)OCO2 | 1.05 | -5.1% (inactive)
71 | O=C(NCCNS(=O)(=O)c1ccccc1)c1cc(OCC(F)(F)F)ccc1OCC(F)(F)F | 1.09 | -9.5% (inactive)
72 | C=CCn1c(Br)nc2c1c(=O)[nH]c(=O)n2C | 0.97 | 2.95% (inactive)
73 | COc1cccc(CNC(=O)c2ccc(NC(=O)C3CCCO3)cc2)c1 (configuration not stated) | 0.932 | 6.8% (inactive)
74 | Cc1onc(-c2ccccc2)c1C(=O)Nc1ccnn1C1CCCCC1 | 0.923 | 7.65% (inactive)
75 | CCCCNC(=O)Nc1ccc2c(c1)N(C)C(=O)c1ccccc1S2 | 2.25 | -124% (active)
76 | Cc1ccc(NC(=O)NCC2CCN(Cc3cccc(Cl)c3)CC2)cc1Cl | 1.87 | -87.3% (active)
